Results published in PubChem BioAssay (Tox21).
Where “and” joins values, the source holds several entries; their conditions need not be identical. Identical values can stand only once. Inconclusive results are not listed. Values without a mark were called inactive. Calls of active or inactive are those of the source. Calls follow the shape of the dose curve; as a rule, active = well fitted cell-killing curve with a large enough effect in the repeat runs; inconclusive = weak or mixed curves, or effect the other way; inactive = flat fitted curve, though single readings scatter.

Test: qHTS RealTime-Glo MT Cell Viability Assay in HEK293 cells - 8 hour (AID 1224887); also: nearly all actives have a fitted effect of over 50% in size; as to activity change, negative = cytotoxicity: top concentration of the series differs between compounds
Conditions: RealTime-Glo luminescence; series mostly up to 76.8 µM; activity change, negative = cytotoxicity: at the top concentration
Description: U.S. Tox21 Program National Center for Advancing Translational Sciences [NCATS] NIH Chemical Genomics Center [NCGC] U.S. Environmental Protection Agency [EPA] National Institutes of Environmental Health Sciences [NIEHS] National Toxicology Program [NTP] U.S. Food and Drug Administration [FDA] Tox21 Assay Overview: Measure of cell viability is critical in the cell-base assay. Analysis of cell viability is necessary for the characterization of cell responses to cytotoxic drugs and environmental stress. A RealTime-Glo MT Cell Viability Assay to monitor cell viability in real time of continues cell culture during 40 hours of compound treatment was used to screen Tox21 10K library compounds in Hek293 cells. The RealTime-Glo MT Cell Viability Assay is a nonlytic, homogeneous, bioluminescent method to measure cell viability in real time using a simple, plate-based method. The assay involves adding NanoLuc luciferase and a cell-permeant prosubstrate to cells in culture. Viable cells reduce the proprietary prosubstrate to generate a substrate for NanoLuc luciferase. This substrate diffuses from cells into the surrounding culture medium, where it is rapidly used by the NanoLuc Enzyme to produce a luminescent signal. The signal correlates with the number of viable cells, making the assay well suited for cytotoxicity studies.
Tox21 Assay Protocol Summary: The mixture of Hek293 cell suspension and reagents were dispensed at 600cells/6 ul/well in 1536-well tissue culture treated black solid bottom plates using a Multidrop dispenser. After the assay plates were incubated at a 37 C/5% CO2 incubator for 5 hours, 23 nL of compounds dissolved in DMSO, positive and negative controls was transferred to the assay plate by a pintool work station. The plates were incubated at 37 C for 40 hours. The luminescence intensity were measured at 0h, 8h, 16h, 24h, 32h and 40h time points using ViewLux plate reader during compound treatment.
% is scaled to controls: 0 for no effect and ±100 for the full control effect; potency is read from the fitted curve at half-maximal effect.

SMILES	activity change, negative = cytotoxicity	Potency
CC(C)=CC1CC(C)CCO1 (stereo not given)	3.84%	–
CN1[C@@H]2CC[C@H]1CC(OC(=O)C(CO)c1ccccc1)C2 (stereo not given in full)	–	inactive
ClC/C=C\CCl	8.93%	–
Cc1cn[nH]c1	0.279% [at 35.3 µM]	–
O=C(NO)c1ccccc1	10.3%	–
NC(=O)c1nc(-c2cccc(-c3cc(F)ccc3OCC(F)(F)C(F)(F)F)c2)n[nH]1	-25.3%	–
C/C=C/CO	7.56%	–
Cc1ccc(O)cn1	-6.13%	–
C[Si](C)O[Si](C)C	-3.41%	–
C=C(c1ccc(C(=O)O)cc1)c1cc2c(cc1C)C(C)(C)CCC2(C)C	-2.03% [at 35.3 µM]	–
COc1ccc(-n2nc(CCC(=O)N(C)O)cc2-c2ccc(Cl)cc2)cc1	6.63% [at 35.3 µM]	–
COc1ccccc1OCCNCC(O)COc1cccc2[nH]c3ccccc3c12 (stereo not given)	–	16.9 µM (active)
Cc1c(C(=O)O)cccc1[N+](=O)[O-]	2.38%	–
c1cc2c3c(c1)ccc1cccc(c13)C2	-23.8%	–
COc1ccc(C#N)cc1	-11.9%	–
COc1cccc(CCc2ccccc2OCC(CN(C)C)OC(=O)CCC(=O)O)c1 (stereo not given)	-2.62% [at 35.3 µM]	–
CCCCCCCCCCCCCCNCCO	–	23.9 µM (active)
O=Cc1ccc(F)cc1	2.02%	–
COC(=O)CC#N	11.7%	–
C[C@]12CC[C@H]3C(=CCc4cc(O)ccc43)[C@@H]1CCC2=O	-26.7%	–

SMILES	activity change, negative = cytotoxicity	Potency
CC(COC(=O)c1ccccc1)OC(=O)c1ccccc1 (stereo not given)	-11.6%	–
Cc1cccc(N(C)C)c1	4.76%	–
CN(C)CCCN1c2ccccc2Sc2ccc(C(F)(F)F)cc21	–	21.3 µM (active)
CN(C)CCN1CCOCC1	3.11%	–
Cc1ccc2ccc3cccc4ccc1c2c34	-27.6%	–
CO[Si](CCCNCCNCCN)(OC)OC	-0.165%	–
Cc1ccc(-n2[nH]c(C)c(N=Nc3cccc(-c4cccc(C(=O)O)c4)c3O)c2=O)cc1C	-15.5% [at 35.3 µM]	–
CCCCCCCCCCCCCOP(=O)(O)O	3.81%	–
S=P(N1CC1)(N1CC1)N1CC1	12.7%	–
CCCCCCOc1cc(C)c(O)c(C)c1C	–	14 µM (active)
CC1=C(/C=C/C(C)=C/C=C/C(C)=C/C(=O)Nc2ccc(O)cc2)C(C)(C)CCC1	–	710 nM (active) and 239 nM (active)
O=C1c2c(O)ccc([N+](=O)[O-])c2C(=O)c2c([N+](=O)[O-])ccc(O)c21	–	7.69 µM (active)
CCCCCCOc1ccc(O)cc1	–	0.0617 µM (active)
CC(CN(C)C)CN1c2ccccc2CCc2ccccc21 (stereo not given)	0.154% [at 35.3 µM]	–
O=CC1CC1	10.8%	–
CCCCCCCC/C=C/CCCOC(C)=O	19.6%	–
Cn1cnc2ncnc(N)c21	5.38% [at 35.3 µM]	–
OCCC(O)CO (stereo not given)	9.57%	–
C=C(C)C(=O)OCCC[Si](Cl)(Cl)Cl	-11.6%	–
O=C(O)CCCCCCC(=O)O	13.3%	–
